From the supplement of paper PMC10849652
Of roughly 7,900 targets only a part is listed; those with a hit were picked by preference. About 0.6% of all pairs of compound and target were hits.

Assays:
Test in all cases: log2 fold change, soluble protein after heating vs DMSO (PISA); higher = thermal stabilisation; K562 cells, 10 uM, 30 min; active = over 0.2 and 3.5 SD of the protein, either way, in both replicates (recomputed)
[1] = compound: CC[C@@H]1C(=O)N(C)c2cnc(Nc3ccc(C(=O)NC4CCN(C)CC4)cc3OC)nc2N1C1CCCC1
Procedure, shortened: (§1)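 Aliquots of K562 cells (2×10^6 cells/mL) treated with 10 μM compound for 30 min were heated for 3 min over 48°C-58°C. After pooling and extraction in PBS with 0.5% NP-40 at 4°C, soluble protein from a 21,000xg, 90 min spin was quantified by TMTpro 16plex LC-MS/MS with channel sums equalised. Thermal stability is expressed against control samples, from duplicates, as a log2 fold change.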

[2] = compound: CC[C@@H]1C(=O)N(C)c2cnc(Nc3ccc(C(=O)N[C@H]4CC[C@H](N5CCN(CC6CC6)CC5)CC4)cc3OC)nc2N1C(C)C [volasertib]
Procedure, shortened: as §1

[3] = compound: CC[C@H](C)N1C=C(C2=C(C=C(C=C21)C3=CN=C(C=C3)N4CCNCC4)C(=O)NCC5=C(C=C(NC5=O)C)C)C
Procedure, shortened: as §1

[4] = compound: CC[C@H](C)[C@@H](C(=O)N[C@@H]([C@@H](C)O)C(=O)N[C@@H](CC(C)C)C(=O)[C@]1(CO1)C)NC(=O)[C@H]([C@@H](C)CC)N(C)C(=O)C [epoxomicin]
Procedure, shortened: as §1

[5] = compound: CCn1c(C(=O)N(C2CC2)C2CC2)cc2c3c(ncn3C)c(Nc3cc(C)n(C)n3)nc21
Procedure, shortened: as §1

[6] = compound: CCn1cc(-c2ccnc3[nH]c(-c4cccc(CN(C)C)c4)cc23)c(-c2ccc(NC(=O)N(C)C)cc2)n1
Procedure, shortened: as §1

[7] = compound: CN(C)CC(=O)Nc1ccc2[nH]c(=O)c3ccccc3c2c1
Procedure, shortened: as §1

[8] = compound: CN(CCOC1=CC=C(C=C1)C[C@H]2C(=O)NC(=O)S2)C3=CC=CC=N3 (racemic) [rosiglitazone]
Procedure, shortened: as §1

[9] = compound: CN1C2=C(C3=C1C(=O)N(N=C3)CC4=CC(=CC=C4)N)SC(=C2)S(=O)C
Procedure, shortened: as §1

[10] = compound: CN1CCC(CNc2ccc3ncc(-c4cccc(OC(F)(F)F)c4)n3n2)CC1
Procedure, shortened: as §1

Measured: log2 fold change

IFT74 (UniProt Q96LB3)
inactive: [1] 0.125 | [2] 0.01 | [3] -0.319 | [4] -0.061 | [5] -0.057 | [6] 0 | [7] -0.051 | [8] 0.031 | [9] 0.025 | [10] -0.05

GCC2 (UniProt Q8IWJ2)
Sequence of UniProt Q8IWJ2 (Q8IWJ2 whole entry, looked up): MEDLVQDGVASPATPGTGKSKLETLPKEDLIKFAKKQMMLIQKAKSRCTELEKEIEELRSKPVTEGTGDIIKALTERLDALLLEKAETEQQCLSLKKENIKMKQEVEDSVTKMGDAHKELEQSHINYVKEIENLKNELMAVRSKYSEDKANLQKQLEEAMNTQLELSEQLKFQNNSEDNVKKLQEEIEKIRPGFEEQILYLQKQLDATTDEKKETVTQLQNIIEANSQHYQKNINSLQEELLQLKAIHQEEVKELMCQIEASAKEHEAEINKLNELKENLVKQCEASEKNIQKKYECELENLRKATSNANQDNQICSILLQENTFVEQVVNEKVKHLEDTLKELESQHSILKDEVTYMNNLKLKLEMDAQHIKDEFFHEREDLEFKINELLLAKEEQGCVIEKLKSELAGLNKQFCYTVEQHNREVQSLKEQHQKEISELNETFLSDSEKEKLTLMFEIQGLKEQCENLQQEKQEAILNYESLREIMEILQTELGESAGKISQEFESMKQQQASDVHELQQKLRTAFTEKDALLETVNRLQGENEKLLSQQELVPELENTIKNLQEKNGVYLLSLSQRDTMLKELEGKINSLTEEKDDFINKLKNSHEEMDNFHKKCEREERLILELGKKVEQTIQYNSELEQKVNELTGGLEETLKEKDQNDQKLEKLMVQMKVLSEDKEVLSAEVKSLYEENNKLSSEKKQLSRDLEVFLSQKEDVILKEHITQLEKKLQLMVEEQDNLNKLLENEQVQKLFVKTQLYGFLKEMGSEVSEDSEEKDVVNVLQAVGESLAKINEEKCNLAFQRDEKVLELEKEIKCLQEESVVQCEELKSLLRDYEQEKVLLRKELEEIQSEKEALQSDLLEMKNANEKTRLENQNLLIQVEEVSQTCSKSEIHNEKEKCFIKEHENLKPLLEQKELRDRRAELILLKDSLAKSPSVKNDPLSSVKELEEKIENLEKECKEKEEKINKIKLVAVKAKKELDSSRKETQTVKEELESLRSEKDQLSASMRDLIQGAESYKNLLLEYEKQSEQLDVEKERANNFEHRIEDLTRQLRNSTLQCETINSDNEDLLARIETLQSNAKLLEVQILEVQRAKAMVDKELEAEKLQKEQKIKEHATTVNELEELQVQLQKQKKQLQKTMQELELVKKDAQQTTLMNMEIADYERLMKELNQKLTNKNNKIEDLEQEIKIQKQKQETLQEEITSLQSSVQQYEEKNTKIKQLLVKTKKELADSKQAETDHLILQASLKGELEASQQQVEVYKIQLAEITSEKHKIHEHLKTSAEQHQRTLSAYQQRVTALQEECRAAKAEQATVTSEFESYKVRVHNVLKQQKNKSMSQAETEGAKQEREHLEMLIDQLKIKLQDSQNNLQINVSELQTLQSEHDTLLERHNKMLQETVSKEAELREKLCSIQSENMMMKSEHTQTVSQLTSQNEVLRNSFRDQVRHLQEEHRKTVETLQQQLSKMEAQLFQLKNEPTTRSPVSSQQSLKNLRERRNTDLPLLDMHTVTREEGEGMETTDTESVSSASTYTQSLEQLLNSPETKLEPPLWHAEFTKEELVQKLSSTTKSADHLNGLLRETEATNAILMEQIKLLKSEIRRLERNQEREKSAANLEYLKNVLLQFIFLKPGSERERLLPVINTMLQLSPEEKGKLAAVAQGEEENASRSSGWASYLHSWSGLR
inactive: [1] 0.094 | [2] -0.116 | [3] 0.053 | [4] -0.005 | [5] 0.038 | [6] 0.013 | [7] 0.026 | [8] -0.01 | [9] 0.196 | [10] 0.031

GHDC (UniProt Q8N2G8)
inactive: [1] -0.075 | [2] -0.053 | [3] -0.063 | [4] -0.021 | [5] 0.011 | [6] -0.024 | [7] 0.009 | [8] 0.008 | [9] -0.053 | [10] -0.041

GLUD1 (UniProt P00367)
inactive: [1] 0.146 | [2] 0.25 | [3] 0.034 | [4] 0.024 | [5] 0.126 | [6] -0.054 | [7] 0 | [8] -0.007 | [9] -0.128 | [10] 0.102

GALNT11 (UniProt Q8NCW6)
inactive: [1] 0.057 | [3] 0.014 | [4] -0.002 | [5] -0.038 | [6] 0.015 | [7] -0.079 | [8] 0.176 | [9] 0.013 | [10] -0.009
active: [2] -0.223

HOOK3 (UniProt Q86VS8)
Sequence of UniProt Q86VS8 (Q86VS8 whole entry, looked up): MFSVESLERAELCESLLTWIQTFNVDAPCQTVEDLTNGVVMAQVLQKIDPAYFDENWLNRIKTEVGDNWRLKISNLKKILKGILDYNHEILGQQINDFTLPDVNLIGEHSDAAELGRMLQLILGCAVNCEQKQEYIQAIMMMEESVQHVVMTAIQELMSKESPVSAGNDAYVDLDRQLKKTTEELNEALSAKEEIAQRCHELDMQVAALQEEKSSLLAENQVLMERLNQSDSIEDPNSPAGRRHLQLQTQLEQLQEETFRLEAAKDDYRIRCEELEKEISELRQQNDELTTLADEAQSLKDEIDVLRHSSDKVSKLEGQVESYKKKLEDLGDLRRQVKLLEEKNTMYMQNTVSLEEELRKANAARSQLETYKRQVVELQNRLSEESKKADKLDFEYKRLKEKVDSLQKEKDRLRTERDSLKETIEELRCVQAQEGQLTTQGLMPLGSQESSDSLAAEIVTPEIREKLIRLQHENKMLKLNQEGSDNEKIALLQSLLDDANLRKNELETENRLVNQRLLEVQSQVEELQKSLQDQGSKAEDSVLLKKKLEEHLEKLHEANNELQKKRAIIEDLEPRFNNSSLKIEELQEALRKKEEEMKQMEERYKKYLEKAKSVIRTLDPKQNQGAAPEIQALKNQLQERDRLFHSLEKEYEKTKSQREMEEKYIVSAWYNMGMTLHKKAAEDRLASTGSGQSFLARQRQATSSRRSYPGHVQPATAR
active: [2] -0.395 | [10] -0.358
inactive: [1] -0.151 | [3] 0.034 | [4] 0.004 | [5] 0.006 | [6] -0.017 | [7] 0.005 | [8] 0.09 | [9] 0.031

FOXK1 (UniProt P85037)
inactive: [1] 0.429 | [2] -0.017 | [3] 0.035 | [4] 0.027 | [5] -0.094 | [6] 0.041 | [7] -0.001 | [8] -0.077 | [9] -0.289 | [10] 0.456

GNB2 (UniProt P62879)
Sequence of UniProt P62879 (P62879 whole entry, looked up): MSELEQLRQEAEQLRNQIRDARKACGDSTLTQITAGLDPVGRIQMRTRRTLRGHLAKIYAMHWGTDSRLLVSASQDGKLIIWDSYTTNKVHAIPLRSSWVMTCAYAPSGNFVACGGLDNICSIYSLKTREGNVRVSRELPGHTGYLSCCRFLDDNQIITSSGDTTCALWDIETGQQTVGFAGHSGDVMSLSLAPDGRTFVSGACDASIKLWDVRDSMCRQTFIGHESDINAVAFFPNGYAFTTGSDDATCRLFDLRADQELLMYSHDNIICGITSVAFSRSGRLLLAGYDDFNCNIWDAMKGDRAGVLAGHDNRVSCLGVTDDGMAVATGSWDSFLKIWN
inactive: [1] 0.122 | [2] 0.103 | [3] 0.003 | [4] 0.046 | [5] -0.01 | [6] -0.023 | [7] -0.042 | [8] -0.01 | [9] -0.079
active: [10] 0.3

H2AFX (UniProt P16104)
inactive: [1] 0.002 | [2] 0.214 | [3] -0.096 | [4] -0.237 | [5] -0.01 | [6] 0.279 | [7] -0.213 | [8] -0.101 | [9] 0.501 | [10] 0.082

HNRNPUL2 (UniProt Q1KMD3)
inactive: [1] 0.172 | [2] 0.135 | [3] -0.023 | [4] -0.084 | [5] -0.036 | [6] 0.092 | [7] -0.012 | [8] -0.007 | [9] 0.131 | [10] -0.013

HNRNPH2 (UniProt P55795)
Sequence of UniProt P55795 (P55795 whole entry, looked up): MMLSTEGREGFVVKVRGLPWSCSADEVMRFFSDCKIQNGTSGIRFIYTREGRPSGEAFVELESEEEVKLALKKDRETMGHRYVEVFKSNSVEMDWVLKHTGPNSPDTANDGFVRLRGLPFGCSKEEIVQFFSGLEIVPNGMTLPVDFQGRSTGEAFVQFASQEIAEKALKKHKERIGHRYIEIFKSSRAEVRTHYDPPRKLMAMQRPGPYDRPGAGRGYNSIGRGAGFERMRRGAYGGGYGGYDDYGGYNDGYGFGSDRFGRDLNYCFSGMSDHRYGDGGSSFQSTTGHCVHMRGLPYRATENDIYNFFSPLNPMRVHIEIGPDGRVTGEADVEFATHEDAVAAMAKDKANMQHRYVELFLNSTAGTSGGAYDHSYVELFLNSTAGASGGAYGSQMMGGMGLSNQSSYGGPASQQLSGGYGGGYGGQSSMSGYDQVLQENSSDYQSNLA
inactive: [1] -0.119 | [3] 0.073 | [4] -0.004 | [5] -0.202 | [6] 0 | [7] 0.069 | [8] 0.038 | [9] 0.087 | [10] -0.06
active: [2] -0.667

FUBP3 (UniProt Q96I24)
active: [2] -0.251
inactive: [1] 0.061 | [3] 0.045 | [4] 0.021 | [5] 0.025 | [6] 0.064 | [7] -0.028 | [8] 0.016 | [9] 0.02 | [10] 0.059

FYB1 isoform 3 (UniProt O15117)
inactive: [1] -0.018 | [2] -0.201 | [3] 0.263 | [4] 0.052 | [5] -0.057 | [6] -0.008 | [7] 0.019 | [8] 0.115 | [9] -0.068 | [10] -0.246

HPCAL1 (UniProt P37235)
inactive: [1] -0.076 | [2] -0.065 | [3] -0.028 | [4] 0.048 | [5] 0.003 | [6] 0.039 | [7] 0.019 | [8] 0.005 | [9] -0.029 | [10] -0.032

IFT80 isoform 3 (UniProt Q9P2H3)
active: [2] -0.232
inactive: [1] 0.039 | [3] 0.072 | [4] 0.053 | [5] 0.008 | [6] -0.09 | [7] 0.095 | [8] 0.028 | [9] -0.084 | [10] -0.157

HMGB3 (UniProt O15347)
inactive: [1] -0.182 | [2] 0.064 | [3] 0.053 | [4] -0.007 | [5] 0.015 | [6] -0.021 | [7] -0.022 | [8] 0 | [9] -0.039 | [10] 0.015

HBA1 (UniProt P69905)
inactive: [1] 0.049 | [2] -0.059 | [3] -0.038 | [4] 0.316 | [5] 0.078 | [6] -0.076 | [7] 0.012 | [8] 0.022 | [9] -0.044 | [10] 0.153

FDXR isoform 7 (UniProt P22570)
active: [10] -0.387
inactive: [1] 0.052 | [2] 0.003 | [3] 0.025 | [4] 0.059 | [5] 0.01 | [6] -0.144 | [7] 0.012 | [8] 0.035 | [9] -0.097

FRA10AC1 isoform 3 (UniProt Q70Z53)
Sequence of UniProt Q70Z53 (Q70Z53 whole entry, looked up): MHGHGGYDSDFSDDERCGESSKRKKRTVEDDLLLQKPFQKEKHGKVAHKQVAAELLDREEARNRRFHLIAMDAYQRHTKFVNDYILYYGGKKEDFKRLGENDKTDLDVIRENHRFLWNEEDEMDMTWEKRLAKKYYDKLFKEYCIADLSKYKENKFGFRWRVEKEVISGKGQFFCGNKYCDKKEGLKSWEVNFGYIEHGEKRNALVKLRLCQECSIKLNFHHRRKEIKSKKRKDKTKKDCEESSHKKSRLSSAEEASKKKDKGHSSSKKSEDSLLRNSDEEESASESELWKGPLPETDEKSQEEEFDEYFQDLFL
inactive: [1] -0.086 | [3] -0.034 | [4] 0.041 | [5] -0.058 | [6] 0.025 | [7] -0.013 | [8] 0.115 | [9] 0.093 | [10] 0.057
active: [2] -0.613

FANCD2 isoform 1 (UniProt Q9BXW9)
inactive: [1] -0.229 | [2] -0.251 | [3] 0.118 | [4] -0.307 | [5] -0.04 | [6] -0.055 | [7] 0.026 | [8] 0.062 | [9] -0.009 | [10] -0.233

ICMT (UniProt O60725)
inactive: [1] 0.202 | [2] 0.138 | [3] -0.027 | [4] -0.029 | [5] 0.073 | [7] 0.061 | [8] 0.033 | [9] -0.051

H1FX (UniProt Q92522)
Sequence of UniProt Q92522 (Q92522 whole entry, looked up): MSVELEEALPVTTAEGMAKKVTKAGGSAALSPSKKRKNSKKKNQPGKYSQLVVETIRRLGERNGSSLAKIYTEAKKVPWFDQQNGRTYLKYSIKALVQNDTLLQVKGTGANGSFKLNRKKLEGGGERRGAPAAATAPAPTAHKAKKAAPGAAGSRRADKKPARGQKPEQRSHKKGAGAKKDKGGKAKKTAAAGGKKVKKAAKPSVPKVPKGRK
inactive: [1] 0.166 | [2] 0.415 | [3] -0.003 | [4] -0.201 | [5] -0.026 | [6] 0.041 | [7] -0.115 | [8] -0.156 | [9] 0.287 | [10] 0.129

FUCA1 (UniProt P04066)
inactive: [3] -0.061 | [4] -0.03 | [5] 0.007 | [6] -0.006 | [7] -0.025 | [8] -0.008 | [9] -0.017 | [10] -0.141
active: [1] -1.33 | [2] -1.73

HOMER1 (UniProt Q86YM7)
Sequence of UniProt Q86YM7 (Q86YM7 whole entry, looked up): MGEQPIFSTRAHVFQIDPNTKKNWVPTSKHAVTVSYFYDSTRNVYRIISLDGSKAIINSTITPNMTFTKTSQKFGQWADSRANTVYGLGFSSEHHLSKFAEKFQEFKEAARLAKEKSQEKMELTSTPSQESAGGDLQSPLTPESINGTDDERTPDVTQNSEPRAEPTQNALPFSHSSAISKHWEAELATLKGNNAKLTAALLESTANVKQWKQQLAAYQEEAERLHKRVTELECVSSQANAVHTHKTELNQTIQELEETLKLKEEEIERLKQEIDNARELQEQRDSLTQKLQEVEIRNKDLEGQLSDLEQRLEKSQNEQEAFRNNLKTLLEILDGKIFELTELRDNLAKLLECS
inactive: [1] -0.018 | [2] 0.024 | [3] -0.099 | [4] 0.006 | [5] 0.017 | [6] -0.025 | [7] 0.018 | [8] -0.011 | [9] -0.018 | [10] 0.033

FBXO7 (UniProt Q9Y3I1)
Sequence of UniProt Q9Y3I1 (Q9Y3I1 whole entry, looked up): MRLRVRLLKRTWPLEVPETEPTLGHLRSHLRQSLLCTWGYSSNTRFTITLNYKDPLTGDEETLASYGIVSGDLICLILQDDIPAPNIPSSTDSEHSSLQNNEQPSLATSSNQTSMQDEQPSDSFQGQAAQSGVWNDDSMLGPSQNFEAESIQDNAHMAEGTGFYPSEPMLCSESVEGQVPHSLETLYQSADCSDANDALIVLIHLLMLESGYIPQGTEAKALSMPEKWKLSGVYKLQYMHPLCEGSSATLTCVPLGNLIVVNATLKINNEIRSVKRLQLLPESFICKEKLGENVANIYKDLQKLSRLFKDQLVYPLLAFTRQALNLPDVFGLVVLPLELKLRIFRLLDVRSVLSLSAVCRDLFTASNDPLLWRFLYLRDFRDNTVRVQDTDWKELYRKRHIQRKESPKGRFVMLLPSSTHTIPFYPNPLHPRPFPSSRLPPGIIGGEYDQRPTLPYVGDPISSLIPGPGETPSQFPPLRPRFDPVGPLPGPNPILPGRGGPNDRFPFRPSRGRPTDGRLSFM
active: [6] -0.295
inactive: [1] 0.079 | [2] -0.198 | [3] 0.044 | [4] -0.012 | [5] -0.066 | [7] 0.029 | [8] 0.008 | [9] -0.022 | [10] 0.003

IFNGR1 (UniProt P15260)
inactive: [1] 0.065 | [2] 0.15 | [3] -0.382 | [4] 0.021 | [5] -0.108 | [6] 0.1 | [7] -0.087 | [8] -0.02 | [9] 0.032 | [10] 0.127

GLS isoform 3 (UniProt O94925)
inactive: [1] -0.172 | [3] 0.126 | [4] 0.152 | [5] -0.017 | [6] -0.055 | [7] 0.069 | [8] 0.046 | [9] -0.039 | [10] -0.364
active: [2] -0.699

FBXO6 (UniProt Q9NRD1)
Sequence of UniProt Q9NRD1 (Q9NRD1 whole entry, looked up): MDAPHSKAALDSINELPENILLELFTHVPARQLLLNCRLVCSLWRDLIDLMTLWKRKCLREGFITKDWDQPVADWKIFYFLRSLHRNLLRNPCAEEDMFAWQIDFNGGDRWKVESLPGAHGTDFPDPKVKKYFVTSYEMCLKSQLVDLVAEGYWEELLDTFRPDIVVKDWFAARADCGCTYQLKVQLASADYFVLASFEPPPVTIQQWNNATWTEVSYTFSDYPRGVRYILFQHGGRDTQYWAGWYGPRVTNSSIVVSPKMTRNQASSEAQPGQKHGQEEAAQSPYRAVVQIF
active: [1] 0.683 | [2] 0.696 | [10] 0.366
inactive: [3] 0.096 | [4] -0.029 | [5] -0.037 | [6] -0.038 | [7] 0.036 | [8] 0.006 | [9] 0.005

IDI1 isoform 2 (UniProt Q13907)
inactive: [1] 0.055 | [2] 0.127 | [3] -0.05 | [4] -0.079 | [5] -0.008 | [6] -0.081 | [7] -0.065 | [8] -0.01 | [9] -0.004 | [10] -0.005
